Test results from PubChem BioAssay AID602383 (National Center for Advancing Translational Sciences (NCATS), 2012).
The source made the active and inactive calls. The call rests on the fitted dose curve; in most records, active means well fitted curve in the direction sought with a large enough effect; inactive means no such curve, though single readings can be large or run the other way.

Molecular target: Pyruvate kinase PKM (Homo sapiens) (UniProt P14618)
Experiment: qHTS for Activators of Human Muscle Isoform 2 Pyruvate Kinase: Muscle Isoform 1 Assay
Conditions: purified hPK-M1, ATP generation, Kinase-Glo luminescence, 1 h; series mostly up to 58.2 µM; activity change, positive = activation: at the top concentration
Protocol: Human pyruvate kinase muscle isoform 1 (hPK-M1) enzyme was supplied as a highly purified (>95% pure) preparation from Harvard Medical School and assayed for its ability to generate ATP from ADP using phosphoenolpyruvate (PEP) as a substrate. ATP generation was detected in a coupled reaction by luciferase-mediated luminescence, an ATP-dependent process. Pyruvate kinase substrates, PEP and ADP, were present in the assay at Km and approximately 10-fold below Km respectively. The enzyme was assayed at an intermediate level of activity to screen for both inhibitors and activators. NIH Chemical Genomics Center [NCGC] NIH Molecular Libraries Probe Centers Network [MLPCN] MLPCN Grant: MH085679 Assay Submitter (PI): Matthew G. Vander Heiden, Harvard Medical School
Three uL of substrate mix (at r.t.) in assay buffer (50 mM Imidazole pH7.2, 50 mM KCl, 7 mM MgCl2, 0.01% Tween 20, 0.05% BSA) was dispensed into white solid bottom 1,536 well microtiter plates so that the final concentrations of substrates in the assay were 0.1 mM ADP and 0.5 mM PEP. 23 nL of compound were delivered by a pin tool and 1 uL of enzyme mix (final concentration of 1 nM) in assay buffer (4 degree Celsius) was added. Plates were incubated at room temperature for 1 hour. Two uL of detection mix (Kinase-Glo, Promega; at 4 degree Celsius protected from light) was added and luminescence read by a ViewLux (Perkin Elmer) at 1 second exposure/plate. Data were normalized to the uninhibited (row 31). Additionally, a no enzyme and 5-fold enzyme control was dispensed in row 32, split equally between the two conditions.

Sequence of Pyruvate kinase PKM (Homo sapiens) (P14618 whole entry, looked up, canonical isoform): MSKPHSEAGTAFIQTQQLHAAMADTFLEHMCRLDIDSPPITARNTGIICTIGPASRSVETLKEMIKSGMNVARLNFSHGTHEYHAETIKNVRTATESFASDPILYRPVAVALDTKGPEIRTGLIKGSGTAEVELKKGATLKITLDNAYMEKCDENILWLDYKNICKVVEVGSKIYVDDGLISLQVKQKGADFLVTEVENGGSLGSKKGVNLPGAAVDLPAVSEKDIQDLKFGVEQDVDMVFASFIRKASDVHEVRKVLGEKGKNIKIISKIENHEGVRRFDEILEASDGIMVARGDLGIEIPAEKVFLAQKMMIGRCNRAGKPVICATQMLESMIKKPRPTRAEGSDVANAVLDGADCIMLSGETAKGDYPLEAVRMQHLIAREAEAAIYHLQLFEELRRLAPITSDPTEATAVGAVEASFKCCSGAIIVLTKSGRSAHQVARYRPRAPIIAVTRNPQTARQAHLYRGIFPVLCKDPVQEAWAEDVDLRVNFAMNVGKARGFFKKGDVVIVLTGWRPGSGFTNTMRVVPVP

Activity change, positive = activation, inactive:
Cc1cc2c(s1)c1cnn(Cc3ccc(F)cc3F)c(=O)c1n2C 7.13%
Cc1cc2c(s1)c1cnn(Cc3c(Cl)ccc(C)c3F)c(=O)c1n2C 7.26%
COc1cccc(Cn2ncc3c4sc(S(C)=O)cc4n(C)c3c2=O)c1 (stereo unspecified) -3.35%
Cc1cc2c(s1)c1cnn(Cc3cc(F)c(F)cc3F)c(=O)c1n2C 8.28%
Cc1cc2c(s1)c1cnn(Cc3cc(F)ccc3F)c(=O)c1n2C 11.1%
Cn1c2cc(S(C)=O)sc2c2cnn(Cc3cccc(N)c3)c(=O)c21 (stereo unspecified) 1.03%
